Screening results: PubChem, National Center for Advancing Translational Sciences (NCATS)
G9a inh: G9a (human) methyltransferase inhibition; Q96KQ7; G9a H3K9 monomethylation, AlphaScreen, 2 h; Potency, µM (top dose mostly 102 µM), most hits filed as inhibitors; actives 8.8% (n = 350,000); also: nearly all actives have a fitted effect of over 75% in size
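AlphaScreen read-out: biotin-H3K9 peptide (500 nM) methylation by 20 nM enzyme with 20 uM SAM, 2 h at room temperature after 15 min compound preincubation; anti-monomethyl H3K9 antibody plus donor/acceptor beads, 10 min dark.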
JMJD2A Tudor inh: JMJD2A Tudor domain (human) inhibition; actives 4.4% (n = 390,000); AlphaScreen JMJD2A-Tudor / H3K4me3 peptide binding; Potency, µM (titrated, usually from 114 µM), most hits filed as inhibitors; O75164; AID 504339; also: nearly all actives have a fitted effect of over 50% in size
BAZ2B block: inhibitors of human BAZ2B bromodomain. Potency, µM (series often up to 114 µM), most hits filed as inhibitors. AlphaScreen BAZ2B-H3K14Ac peptide displacement. actives 4.4% (n = 360,000). Q9UIF8; also: nearly all actives have a fitted effect of over 60% in size
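BAZ2B 50 nM plus b-H3(5-23)K14Ac 50 nM, PBS pH 7.4/0.01% Tween-20, 30 min RT; compound added (max 110 uM), 30 min RT; streptavidin donor/Ni-chelate acceptor beads 10 ug/mL final, 20 min dark; AlphaScreen read.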
HP1b chromo inh: blocks HP1-beta chromodomain binding to methylated histone tails. P83916. AlphaScreen HP1-beta / biotin-H3K9me3 peptide binding. Potency, µM (highest dose often 114 µM), most hits filed as inhibitors. actives 0.56% (n = 390,000); also: nearly all actives have a fitted effect of over 70% in size
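Compound inhibition of the preformed complex between 50 nM HP1-beta and 50 nM biotinylated H3K9me3 peptide was read by AlphaScreen. Buffer was PBS pH 7.4 with 0.01% Tween-20. Incubations ran 30 min at room temperature, with 10 ug/mL donor/acceptor beads.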
L3MBTL1 inh: blocks human L3MBTL1; Q9Y468; AlphaScreen L3MBTL1–H3K9me1 peptide binding; Potency, µM (doses to about 57.1 µM), usual class: inhibitors; actives 0.66% (n = 230,000); AID 485360; also: nearly all actives have a fitted effect of over 60% in size
Target sequence (Q9Y468 whole entry, looked up): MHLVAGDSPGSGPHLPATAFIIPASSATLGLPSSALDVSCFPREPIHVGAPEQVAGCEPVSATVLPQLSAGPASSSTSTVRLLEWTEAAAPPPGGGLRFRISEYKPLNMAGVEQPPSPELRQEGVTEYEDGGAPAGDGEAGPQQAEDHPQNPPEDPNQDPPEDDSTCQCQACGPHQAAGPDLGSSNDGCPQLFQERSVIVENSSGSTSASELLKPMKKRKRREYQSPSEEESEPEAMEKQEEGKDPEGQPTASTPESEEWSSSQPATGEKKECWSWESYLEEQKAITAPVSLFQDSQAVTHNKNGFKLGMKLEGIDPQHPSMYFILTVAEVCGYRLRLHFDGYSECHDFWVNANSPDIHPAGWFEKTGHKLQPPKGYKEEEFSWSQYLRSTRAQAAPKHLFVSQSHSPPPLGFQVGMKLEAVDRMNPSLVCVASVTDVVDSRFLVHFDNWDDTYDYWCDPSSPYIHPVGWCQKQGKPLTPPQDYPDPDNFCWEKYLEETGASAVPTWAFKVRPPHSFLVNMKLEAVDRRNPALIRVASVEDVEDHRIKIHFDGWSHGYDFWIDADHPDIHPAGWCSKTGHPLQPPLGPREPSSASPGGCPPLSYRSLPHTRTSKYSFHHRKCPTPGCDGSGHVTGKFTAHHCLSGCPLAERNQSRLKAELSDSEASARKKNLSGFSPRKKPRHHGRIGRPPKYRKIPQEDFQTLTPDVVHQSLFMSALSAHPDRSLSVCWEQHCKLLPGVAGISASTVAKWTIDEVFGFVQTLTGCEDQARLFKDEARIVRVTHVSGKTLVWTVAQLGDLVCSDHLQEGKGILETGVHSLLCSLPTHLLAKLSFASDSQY
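L3MBTL1 (50 nM) pre-complexed 30 min with biotinylated H3(1-15)K9me1 peptide (75 nM), then compounds added for 30 min at room temperature; AlphaScreen streptavidin donor/nickel chelate acceptor beads (10 ug/mL final) read after 30 min dark incubation.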
Large screens that a line does not name were inactive; ! = not confirmed by another sample. A selection: hits, their analogues and other compounds. The true share with any hit is near 11%. Calls follow the shape of the dose curve; as a rule, active = well fitted inhibition curve with a large enough effect; inconclusive = small, poorly fitted or top-dose-only effect; inactive = no such curve, though single readings can be large or run the other way.

CC(=O)Nc1ccc(NC(=O)C(C)Sc2n[nH]c(-c3ccc(C)cc3)n2)cc1 (stereo unspecified)	G9a inh 40µM
CC(/C=C/c1ccc(N(C)C)cc1)=N\N=C(/N)SC1CC(=O)N(c2ccc(C(=O)O)cc2)C1=O (stereo unspecified)	G9a inh inconclusive, JMJD2A Tudor inh 32µM, BAZ2B block 50µM, HP1b chromo inh inconclusive
Cc1cccc(NS(=O)(=O)c2nnc(NC(=O)C3CCCCC3)s2)c1	G9a inh 8.9µM!, BAZ2B block 6.3µM!
Cc1cc2nc(C)n(CCCNC(=O)Nc3cccc4ccccc34)c2cc1C	JMJD2A Tudor inh 50µM (no result: L3MBTL1 inh)
CCOC(=O)C1=C(C)N=c2s/c(=C\c3ccc(OCC(=O)O)cc3)c(=O)n2C1c1ccc(Cl)cc1 (stereo unspecified)	JMJD2A Tudor inh 20µM, BAZ2B block 7.9µM, HP1b chromo inh 40µM, L3MBTL1 inh inconclusive (no result: G9a inh)
O=C(Cc1ccccc1)Nc1ccc(NC(=O)c2ccccc2)c(Cl)c1	none (no result: G9a inh)
CCN(CC)c1ccc2nc3ccc(N)cc3[n+](-c3ccccc3)c2c1	JMJD2A Tudor inh 44.7µM, BAZ2B block 12.6µM, L3MBTL1 inh inconclusive
O=C(Cc1ccccc1)Nc1cccc([N+](=O)[O-])c1	G9a inh inconclusive (no result: L3MBTL1 inh)
CN1CCN(c2ccc(S(=O)(=O)N3CCCCC3)cc2NC(=O)/C=C/c2ccc(Cl)c([N+](=O)[O-])c2)CC1	G9a inh 35.5µM, JMJD2A Tudor inh 44.7µM, BAZ2B block inconclusive, HP1b chromo inh inconclusive
Cn1c(=O)c2c(ncn2CC(=O)N/N=C/C=C/c2ccccc2)n(C)c1=O	G9a inh inconclusive, JMJD2A Tudor inh 40µM
CCCCn1c(N)c(N(CCC(C)C)C(=O)C2CC(=O)N(Cc3ccc(C)cc3)C2)c(=O)[nH]c1=O (stereo unspecified)	G9a inh inconclusive
N/C(=N\OC(=O)c1ccccc1)c1ccccn1	none (no result: G9a inh)
Cc1ccc(-c2nc(SC(C)C(=O)c3c(N)n(C)c(=O)n(C)c3=O)n[nH]2)cc1 (stereo unspecified)	G9a inh 45µM
CCOC(=O)C1=C(O)/C(=C\c2ccc(CNS(=O)(=O)c3ccc(Br)cc3)o2)N=C1C	G9a inh inconclusive, JMJD2A Tudor inh 56µM
O=C(O)c1ccc(Br)cn1	G9a inh 22µM, JMJD2A Tudor inh 5.6µM, BAZ2B block 22µM (no result: L3MBTL1 inh)
CCc1ccc(-n2nc(C)c3c(C)cc(=O)n(CC(=O)Nc4ccc(C(C)=O)cc4)c32)cc1	none (no result: L3MBTL1 inh)
Cc1ccc(S(=O)(=O)N/N=c2\sc3ccccc3n2C)cc1	G9a inh 0.794µM
COc1cc(/C=N/NC(=O)Cn2cnc3c2c(=O)n(C)c(=O)n3C)cc(OC)c1OC	none
O=C(CSc1nnc(NC(=O)C2CC(=O)N(c3ccccc3)C2)s1)NCC1CCCO1 (stereo unspecified)	G9a inh 40µM (no result: L3MBTL1 inh)
CCCN(CCC)CC(O)Cn1cc(/C=C/C(=O)c2ccc(C)cc2)c2ccccc21 (stereo unspecified)	JMJD2A Tudor inh inconclusive, BAZ2B block 22µM (no result: L3MBTL1 inh)
O=C(/C=C/Nc1cccc([N+](=O)[O-])c1)c1cccs1	G9a inh 40µM (no result: L3MBTL1 inh)
CCCCCCCCCCCCCCCC(=O)OC(CC(=O)O)C[N+](C)(C)C (stereo unspecified)	G9a inh 32µM!
COc1cccc(C(=O)N2CCC(N3CC(C)OC(C)C3)CC2)c1 (stereo unspecified)	G9a inh 2.8µM, JMJD2A Tudor inh 6.3µM, BAZ2B block 50µM, HP1b chromo inh inconclusive
CCOc1cc(/C=N/N=C2/NC(=O)C(CC(=O)O)S2)ccc1OCc1ccc(Cl)cc1 (stereo unspecified)	JMJD2A Tudor inh 50µM, BAZ2B block 56µM, L3MBTL1 inh inconclusive
CN(C)CCc1cc2c(c3c1ccc1ccccc13)OCO2	G9a inh 40µM, BAZ2B block inconclusive, HP1b chromo inh inconclusive
CCN(CC)CCCN1C(=O)C(=O)/C(=C(/O)c2ccc(OC)cc2)C1c1ccco1 (stereo unspecified)	none (no result: G9a inh, BAZ2B block, L3MBTL1 inh)
COc1ccc(S(=O)(=O)N2CCOCC2)cc1NC(=O)CSc1n[nH]c(C(C)C)n1	G9a inh 28µM
CO[C@H](C(=O)[C@@H](O)[C@@H](C)O)C1Cc2cc3cc(O[C@H]4C[C@@H](O[C@H]5C[C@@H](O)[C@H](O)[C@@H](C)O5)[C@@H](O)[C@@H](C)O4)c(C)c(O)c3c(O)c2C(=O)[C@H]1O[C@H]1C[C@@H](O[C@H]2C[C@@H](O[C@H]3C[C@](C)(O)[C@H](O)[C@@H](C)O3)[C@H](O)[C@@H](C)O2)[C@H](O)[C@@H](C)O1 (stereo partly specified)	none (no result: JMJD2A Tudor inh, BAZ2B block, HP1b chromo inh, L3MBTL1 inh)
CCN1CCN(C(=S)Nc2cc(S(=O)(=O)N(CC)CC)ccc2C)CC1	G9a inh inconclusive
COc1ccc(N/C(C)=C/C(=O)c2ccccc2)cc1	G9a inh inconclusive, JMJD2A Tudor inh inconclusive, BAZ2B block inconclusive, HP1b chromo inh inconclusive
CCN1C(=O)[C@@H]2[C@@H](c3ccc(-c4ccc(F)cc4)c(OC)c3)N3CCC[C@@]3(C(=O)OC)[C@@H]2C1=O	JMJD2A Tudor inh inconclusive (no result: G9a inh, BAZ2B block)
S=C(NCCCN1CCOCC1)NCCCN1CCOCC1	G9a inh 8.91µM, HP1b chromo inh inconclusive
Cc1cccc(NC(=O)CCS(=O)(=O)c2cc(Br)cc3c2N(C(=O)C2CC2)CC3)c1	none (no result: L3MBTL1 inh)
Cc1ccnc(NC(=O)CCN2C(=O)c3ccccc3S2(=O)=O)n1	none
COC(=O)C1=C(C)Nc2[nH]c(=S)[nH]c(=O)c2C1c1ccc(O)cc1 (stereo unspecified)	G9a inh 8.9µM, JMJD2A Tudor inh inconclusive
COc1cc(NC(=O)CSc2ccc(-c3sc(C)nc3C)nn2)cc(OC)c1	none (no result: L3MBTL1 inh)
O=C(Nc1ccc([N+](=O)[O-])cc1)c1ccccc1F	none (no result: L3MBTL1 inh)
O=C(N/N=C/c1cccnc1)c1ccc(Cl)c(Cl)c1	none (no result: G9a inh, BAZ2B block, L3MBTL1 inh)
N#CCCn1c(=O)c(CCc2ccccc2)nc2cnc(N3CCOCC3)nc21	none (no result: JMJD2A Tudor inh, BAZ2B block, HP1b chromo inh, L3MBTL1 inh)
COCCCN1C(=O)C(=O)/C(=C(/O)c2ccc(OCC(C)C)cc2C)C1c1cccnc1 (stereo unspecified)	G9a inh inconclusive, JMJD2A Tudor inh 79µM
O=C1S/C(=C\c2cccs2)C(=O)N1c1ccc(O)cc1	none (no result: L3MBTL1 inh)
CC(C)(C)c1ccc(C(=O)N2CCC(c3nc4ccccc4o3)CC2)cc1	none (no result: L3MBTL1 inh)
COc1ccccc1N=C1SCC(=O)N1Cc1ccco1	BAZ2B block inconclusive
CCOC(=O)C1(CCOC)CCN(Cc2ccc3nonc3c2)CC1	none
O=C(O)CC(C(=O)O)N1C(=O)/C(=C/c2ccc(-c3nc4ccccc4s3)o2)SC1=S (stereo unspecified)	G9a inh 5.01µM, JMJD2A Tudor inh 50.1µM, BAZ2B block 50.1µM, HP1b chromo inh 28.2µM, L3MBTL1 inh 4.47µM
Cn1c(=O)c2c(ncn2CCO)n(C)c1=O	none (no result: L3MBTL1 inh)
CCn1c(SCC(=O)O)nnc1-c1ccc2[nH]c(C)c(C)c2c1	G9a inh 14µM
CC(=O)NCc1ccc(S(=O)(=O)NC(C(=O)O)C(C)C)cc1 (stereo unspecified)	G9a inh inconclusive
Cc1nc(CNS(=O)(=O)c2cccc(F)c2)cs1	G9a inh inconclusive
CCN(CC)c1ccc(-c2nc3cnccn3c2NC2CCCC2)cc1	G9a inh 50.1µM, JMJD2A Tudor inh 79.4µM, HP1b chromo inh inconclusive
Brc1nnc2n1-c1ccccc1Sc1ccccc1-2	none
N/C(=N\OS(=O)(=O)c1ccc2ccccc2c1)c1ccncc1	G9a inh 20µM, HP1b chromo inh inconclusive
CCCc1[nH]nc2c1C(c1cc(OC)ccc1F)C(C#N)=C(N)O2 (stereo unspecified)	G9a inh 39.8µM, BAZ2B block inconclusive
